Source: the supplement of paper PMC6555819

Key:
Assay in all cases: PBM binding z-score (relative to random genomic background probes); higher = stronger binding; sequences stand for … in GC…GCGATTGACAGCGTAGAATGAAGG
[1] = system: FXR:RXRa (NR concentration 270 nM, RXRa partner concentration 90 nM)
How it was run: (§1)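 Binding z-scores take random background probes as their reference. They come from custom Agilent 4×180K protein-binding microarrays incubated 1 h with ligand-free nuclear receptor dimers, with antibodies against each partner (one per run) detecting binding. Scanned fluorescence was regression-normalized.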

[2] = system: LXRa:RXRa (NR concentration 270 nM, RXRa partner concentration 90 nM)
How it was run: as §1

[3] = system: LXRa homodimer (NR concentration 270 nM)
How it was run: as §1

[4] = system: LXRb:RXRa (NR concentration 270 nM, RXRa partner concentration 90 nM)
How it was run: as §1

[5] = system: LXRb homodimer (NR concentration 270 nM)
How it was run: as §1

[6] = system: PPARa:RXRa (NR concentration 270 nM, RXRa partner concentration 90 nM)
How it was run: as §1

[7] = system: PPARg:RXRa (NR concentration 180 nM, RXRa partner concentration 90 nM)
How it was run: as §1

[8] = system: PPARg:RXRa 270nM:90nM, anti-RXR (NR concentration 270 nM, RXRa partner concentration 90 nM)
How it was run: as §1

[9] = system: PPARg:RXRa 30nM:10nM, anti-RXR (NR concentration 30 nM, RXRa partner concentration 10 nM)
How it was run: as §1

[10] = system: PPARg:RXRa 90nM:30nM, anti-RXR (NR concentration 90 nM, RXRa partner concentration 30 nM)
How it was run: as §1

Sequence	PBM binding z-score [1]	PBM binding z-score [2]	PBM binding z-score [3]	PBM binding z-score [4]	PBM binding z-score [5]	PBM binding z-score [6]	PBM binding z-score [7]	PBM binding z-score [8]	PBM binding z-score [9]	PBM binding z-score [10]
GCTAGTTGGTCACTAAAAGGTCACACACCGGTCG	3.49	4.28	4.38	4.27	0.864	4.44	2	3.69	0.993	2.6
ACAGACTGGTGATGAAGGTAACTCAGGCTATCAT	-0.533	-0.452	-0.433	-0.663	-0.582	-0.594	0.512	0.104	-0.179	-0.158
TCGCGTAGGTTAGTCGGGGCATTCAGCCAACATA	0.0922	-0.043	-0.337	0.83	-0.797	0.69	-0.444	0.614	0.929	0.992
TCTCGGAGGACACGAGAGGTCAGAGCTCGACATC	2.17	3.37	2.61	2.53	-0.47	2.99	0.952	1.88	1.53	1.48
CGTCCAAGGTCATAGGAGGTCAGTAAAGACAGAT	7.75	7.7	5.05	6.36	1.18	5.96	5.82	6.05	2.41	4.8
TTACCAAGGTGAAAGGTCGTTGATGCACGCCTTG	3.49	3.43	0.252	2.79	-0.555	5.38	9.01	7.94	6.67	8.46
TCGAGTCGGTTAGGGGCATTCAGAATGGCGTCGA	0.0826	-0.161	-0.614	0.203	-0.666	0.491	-0.446	0.528	0.725	0.702
TCTAGCAGGCCAGAGGGACACTCAAGAGGTACGG	-0.341	-0.607	-1.2	-0.951	-1.48	-0.201	0.823	1.13	1.39	1.15
ATCTCTAGGTAAAGGTAGTTCAGTGAATGCAAAT	0.462	2.47	0.775	0.88	0.769	1.08	0.966	2.17	0.811	1.4
TCTTGTAGATCAAGCAGGTTAAAAAAGCCTGAGT	0.399	0.66	0.0137	0.802	-0.381	1.05	-0.353	1.21	2.5	1.89
CGAACTAGGTCGTTGACAGGACAGTGAATAGTAA	0.598	0.178	-0.251	0.171	-0.626	1.98	2.2	2.02	0.441	1.44
TCTGCTAGGTCACTTGGTCAGCTAACGAGCTGCC	2.56	2.03	-0.292	1.38	0.874	2.97	2.53	3.31	1.62	2.28
TCTTGTAGATCAAAGGTTAATAAAGCCGAAGCCT	1.43	1.96	0.26	2.03	0.175	4.63	7.9	7.38	7.95	8.32
ACAATGAGGTTATTAAGATCAGGGAATTGCGGTC	1.54	1.7	0.283	1.26	0.952	2.42	1.45	1.7	0.622	1.3
CCTTACGGGTCACTCCAGGTTTTAGCATCGGAGT	4.87	5.1	0.102	2.85	-0.172	4.69	3.06	3.81	0.53	2.55
TCGAGTTGGTCAAAGGTCACACACTCGAAATGCG	5.98	5.57	3.08	5.33	0.74	6.37	10.4	9.4	8.64	11.3
ACTTACGGGGCAACGAGGTTATAGCACGCGTATA	0.934	0.688	-0.335	1.73	0.511	2.21	1.64	1.26	0.448	1.2
GCTGCTAGGTCAACTGATGATCAGCTAAAGCTCG	3.88	2.96	-0.334	2.02	0.0909	3.68	2.88	3.19	0.694	2.07
AATACAGGGTCACTAGGCCATAGTAGGTACGAAT	5.83	4.98	1.02	4	0.913	6.01	8.68	6.76	3.65	5.88
TTACCAAGGTGAAACGTCGTTGATGCACGCCTTG	0.678	0.335	-0.246	0.141	-0.495	1.96	1.66	2.76	1.24	2.15
CGAACTAGGGCAAGGACAGTGAATCTCCGCACGC	0.00807	-0.366	0.0437	-0.81	-0.814	1.76	2.96	3.03	0.479	1.87
AGAATGAGGTTATACGTGGATCAGGGAAGAAAGT	2.49	2.03	0.117	1.91	0.299	3.25	1.82	2.19	0.672	1.49

Sequence	PBM binding z-score [1]	PBM binding z-score [2]	PBM binding z-score [3]	PBM binding z-score [4]	PBM binding z-score [5]	PBM binding z-score [6]	PBM binding z-score [7]	PBM binding z-score [8]	PBM binding z-score [9]	PBM binding z-score [10]
CGTCCAAGGTCAGAGAGGGCAGTGAATGCCGAGT	5.26	3.77	0.447	2.71	-0.0412	4.26	2.13	2.88	0.148	1.46
ACTTACGGGTCAACGAGGTTTTAGCACGCGTATA	6.78	4.29	0.188	3.9	0.561	5.92	5.23	4.84	1.94	3.95
CTACCAAGGTGAACAAGGCCGTTGATTACTATTC	0.303	0.209	-0.224	0.646	-0.622	1.25	0.647	0.527	-0.248	0.152
TAGCCTAGGTCATTGAGCCAGTATAGTACGCATC	4.4	3.31	0.78	2.32	0.252	3.48	1.95	1.97	0.417	1.11
AACACAGGGTCACTAGGCCAGAGTAGGTACGAAT	6.27	4.48	0.354	3.63	0.661	5.75	7.72	6.51	2.84	5.42
TTACCAAGGTGAGCTGAGGTCGTCGATCCAACTC	1.73	0.879	-0.506	0.696	-1.82	1.82	0.26	1.06	-0.186	0.372
CCGACTGGGGCAAAGGTAACCATACTCAGTACGA	0.167	0.164	-0.55	0.446	-1.32	4.5	8.83	7.71	7.84	8.13
TCTTGTAGATAAACAGGAGGTTAAGAAAGATCGA	0.162	1.13	0.276	1.01	-0.398	1.27	0.346	1.3	2.82	1.89
CATCCAAGGTCAATGCTAGGTCAGTGAAAGCATT	6.67	5.98	4.36	4.42	1.77	5.06	4.32	4.66	1.44	3.53
GCTCGGAGGACAAGGTGAGAGCTTTGTCCGTAGA	-0.399	-0.339	-1.2	-0.463	-1.12	-0.0348	-0.809	-0.0501	-1.12	-0.422
CCTCGGAGGACAGAAGGTCCGAGCTGTCCGCTTT	-0.475	-0.736	-0.887	-1.15	-0.992	-1.11	-0.956	-1.22	-1.48	-1.44
TCTAGGAGGACACGAAAGGTCAGAGCTCGACATC	3.28	3.77	3.29	3.49	-0.113	3.91	1.98	3.19	2.99	2.51
TGAACGAGGTTAAAGATCAGGGAACGTGGCGTCG	2.87	2.22	-0.236	1.57	-0.0519	4.05	5.17	5.68	4.28	6
ATCTCTAGGTAATACTCAGTTCAGTGAAGAACGC	0.748	1.03	1.19	0.468	1.55	0.541	0.424	0.567	0.572	0.52
ATCGAAAGGTCGAAGGTGAATATACCCACCCGAA	5.04	4.06	0.547	3.42	0.763	5.24	5.61	5.45	2.92	4.71
GATACAGGGTCAGCTAGAGGCAAGAGTATGGAAA	4.32	2.35	-0.297	2.33	-0.0863	4.69	3.78	3.19	0.625	1.71
GCTACAGGGTCAAGGCCAGAGTACGCGTATTGAT	6.86	3.95	-0.363	3.53	-0.375	5.71	5.03	4.94	1.93	3.59
GCTTTTAGTTGAAAGGGCAACCGAATGATTCTCG	0.288	0.561	-0.0833	0.53	0.106	2.2	2.24	4.03	1.85	3.97
CCGACTGGGGCAAGGTTAGCATAACGCACAGCCA	-0.312	-0.11	-0.322	-0.208	-1.24	1.23	2.6	3.06	0.844	2.39
ATATGTAGGTTAAGTGTCATTCAGGTTGGTTCGC	1.68	2.16	1.09	1.93	0.826	4.74	7.81	7.39	6.14	7.88
CTCGAAAGGTCGGATGAGGTGAGTATACGGATAA	2.61	2.09	0.0368	1.69	-0.334	3.17	1.02	1.66	0.432	0.958
GGAACGAGGGCTAAGTTGATAGCATCTGTCGACG	-0.545	-0.626	-0.392	-0.796	-0.848	0.746	1.37	2.81	1.41	2.31
